# Source: PubChem BioAssay (National Center for Advancing Translational Sciences (NCATS))
# In the library only some 4.2% were active in any assay of this set; here they are far more common.
# TRPV1 ag = human TRPV1 agonism | Q8NER1 | actives 0.19% (n = 320,000) | AID 540275 | activation, % at 8.33 µM | TRPV1-expressing cells, Fluo-8 calcium influx, agonist mode; in the data active = activation above about 80%; inconclusive = between about 30% and that limit; also: 0% is about no effect
#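 Fluo-8 calcium influx in TRPV1-expressing cells, kinetic read (ex 480/em 520 nm). Compound added and read 3 min for agonist activity, followed by capsaicin at EC20 final and 2 min further read for enhancement.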
# TRPV1 potentiator = potentiators of human vanilloid receptor 1 (TRPV1); Q8NER1; TRPV1-expressing cells, Fluo-8 calcium influx, capsaicin EC20 potentiation; potentiation, % at 8.33 µM; actives 0.02% (n = 320,000); in the data active = potentiation above about 80%; inconclusive = between about 30% and that limit; also: 0% is about no effect
#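 Cells expressing TRPV1 were dye-loaded with Fluo-8 and read kinetically: 10 s baseline, 3 min after compound (agonist portion), then 2 min after EC20 capsaicin (allosteric enhancer portion). Calcium-bound dye fluorescence at 480/520 nm.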
# D1 agonist = agonists of human D1 dopamine receptor; P21728; HEK293 T-REx D1 cells, calcium flux, agonist mode; activation, % at 2 µM; actives 1% (n = 360,000); AID 504660; in the data active = activation above about 30%; also: 0% is about no effect
#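 Agonism was scored from calcium flux recorded over 180 s (1 read/s) after pintool compound addition, following a 10-cycle baseline. Cells were inducible force-coupled HEK293 TREx D1, plated overnight at 30 C and loaded with no-wash calcium dye.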
# D1 antagonist = antagonists of human D1 dopamine receptor; activity change, negative = inhibition, % at 10 µM; actives 3.2% (n = 360,000); HEK293 TREx D1 cells, calcium flux, dopamine EC80; stronger effect = lower value; P21728; in the data active = activity change below about -30%; also: % is scaled to controls: 0 for no effect and ±100 for the full control effect
#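 Calcium flux readout: force-coupled, inducible Hek293 Trex D1 line, cells induced overnight at 30 C with tetracycline, dye-loaded 30–90 min at RT. Antagonism scored against EC80 dopamine challenge given 180 s after compound.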
# D1 PAM = human D1 dopamine receptor positive modulation; P21728; HEK293 TREx D1 cells, calcium flux, dopamine EC20 potentiation; potentiation, % at 10 µM; actives 0.036% (n = 360,000); AID 504651; in the data active = potentiation above about 30%; also: 0% is about no effect
# The depositor's hits bear a star; ? = inconclusive; nt = no result shown.
SMILES,TRPV1 ag,TRPV1 potentiator,D1 agonist,D1 antagonist,D1 PAM
CSc1ccc(CN(C)C(=O)c2cc(S(=O)(=O)NCc3ccccc3)ccc2C)cc1,7,6,3,5,-13
O=S(=O)(Nc1ccc(C(F)(F)F)cc1)c1ccc2c(c1)OCCO2,nt,nt,24,-12,-6
O=C(c1cccc(OC2CCN(Cc3cc(F)cc(F)c3)CC2)c1)N1CCCC1,10,-6,2,-11,0
O=C(COC(=O)COc1cccc(C(F)(F)F)c1)Nc1ccc(N2CCOCC2)cc1,4,14,7,-40*,-9
NC(=O)c1ccc(N2CCN(S(=O)(=O)c3ccccc3)CC2)c([N+](=O)[O-])c1,6,16,12,-40*,1
C/C(=N\NC(=O)CNc1ccc(F)cc1)c1cc2ccccc2o1,1,5,2,-40*,-5
O=C(NCCCN1CCN(c2ccccc2)CC1)c1ccc2nc(Cc3ccccc3)oc2c1,nt,nt,32*,-60*,-3
Cc1ccc(S(=O)(=O)N2CCC(c3nnc(-c4cccc(C)c4)o3)CC2)cc1,nt,nt,5,0,0
COc1ccccc1CNC(=O)c1ccc(CS(=O)(=O)c2ccccc2OC)o1,4,11,3,-89*,-7
Cc1nc2ccccn2c1C(=O)N/N=C/c1ccccc1,-4,1,1,-5,2
CCC(=O)Nc1ccccc1-c1nc2ccccc2n(CC(=O)c2ccc(Cl)cc2)c1=O,nt,nt,-1,-14,-3
O=C(Cn1cc(SCc2ccc(F)cc2)c2ccccc21)N1CCCC1,nt,nt,6,-30*,-5
O=C(c1ccc(CS(=O)c2ccccc2Cl)o1)N1CCN(c2ccccc2F)CC1 (stereo not given),nt,nt,1,-14,-5
COc1ccccc1CNC(=O)CN(c1cccc([N+](=O)[O-])c1)S(C)(=O)=O,3,-3,0,-35*,-4
O=C(COc1ccccc1)N1CCN(C(=O)c2cccs2)CC1,0,-1,1,-3,-4
O=C(O)CCC(=O)Nc1cccc(-c2csc(-c3ccccc3)n2)c1,1,11,3,-34*,-1
COc1ccc(OCCSc2ccc(S(=O)(=O)N3CCCC3)cn2)cc1,1,10,22,0,nt
O=C(COc1ccccc1)N1CCN(c2ccccc2)CC1,17,-44,3,-35*,-3
Cc1noc(C)c1COC(=O)CCc1nc2ccccc2s1,-2,-2,2,-32*,-1
CC1CCc2c(sc3nnn(CCCCOc4ccc(Cl)cc4)c(=O)c23)C1 (stereo not given),nt,nt,1,1,0
O=S(=O)(c1ccccc1)c1nnn2c1nc(N1CCN(c3ccccc3)CC1)c1cc(Cl)ccc12,nt,nt,-1,10,-4
Cc1c(NC(=O)c2ccc(C(C)(C)C)cc2)cccc1[N+](=O)[O-],?,-3,3,-42*,-15
Nn1c(Cc2cccc3ccccc23)nnc1SCCOc1ccc(F)cc1,10,-11,5,-98*,-4
O=[N+]([O-])c1cc(-n2cnnn2)ccc1N1CCC(Cc2ccccc2)CC1,5,-20,-1,-35*,-3
Cc1ccc(N(C)S(=O)(=O)c2cccc(C(=O)NC3=NCCS3)c2)cc1,?,-15,0,nt,-2
SMILES,TRPV1 ag,TRPV1 potentiator,D1 agonist,D1 antagonist,D1 PAM
O=C(Cn1c(SCC(=O)Nc2ccc(F)cc2)nc2ccccc21)NCc1ccccc1Cl,nt,nt,33*,-20,0
Cc1ccccc1CNC(=O)c1ccc2c(c1)N(Cc1ccccc1)CCS2,nt,nt,-1,0,-4
CCc1ccc(CNC(=O)CN2C(=O)c3cccnc3Oc3ccc(Cl)cc32)cc1,nt,nt,-1,-4,-2
Cc1cc(C)c2c(n1)SCCN2C(=O)Nc1ccc(C(=O)Nc2cc(Cl)ccc2C)cc1,nt,nt,4,-33*,-2
Cn1c(=O)oc2cc(S(=O)(=O)Nc3ccc(Cl)cc3)ccc21,2,-7,2,4,6
Cc1ccc(SCc2ccc(C(=O)N3CCCC3)cc2)cc1,18,-14,11,nt,-8
CCC(=O)N1CCCc2cc(S(=O)(=O)N3CCC(C(=O)NC4CCCCC4)CC3)ccc21,nt,nt,2,4,4
C=CCn1c(SC(C)CC)nc(O)cc1=O (stereo not given),9,-11,140*,-29,6
